Reference: PubChem BioAssay AID1159580 (chemical genetic matrix, 2015)
Several values for one entry are separate records, joined by “and”; a condition that tells them apart may be missing. Identical values can stand only once. Out of some 5,500 compounds screened, about 2,000 (36%) were called active. About 18% were inconclusive and are not listed. Cut-off read from the data, not from the text of the source: active = normalized growth mostly below about 0.91 (no sharp cut-off); inconclusive = no clear call, values can overlap the other calls; inactive = mostly above about 0.92. This is one part of the list.

Test: chemical genetic growth profiling, strain panel (AID 1159580);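 note: tested at 20 µM; growth read once vehicle control cultures reached saturation at 30 °C; 1 = growth at the plate median or of vehicle wells; lower values mean less growth of the strain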
Details: S. cerevisiae deletion strains, growth OD

Structure (SMILES): CC(C)c1nc(N(C)S(C)(=O)=O)nc(-c2ccc(F)cc2)c1/C=C/[C@@H](O)C[C@@H](O)CC(=O)O
- normalized growth (locus YAL013W, strain DEP1, stronger effect = lower value): 0.988 (inactive)
- normalized growth (locus YAL021C, strain ccr4, stronger effect = lower value): 0.839 (active)
- normalized growth (locus YAL026C, strain drs2, stronger effect = lower value): 0.98 (inactive)
- normalized growth (locus YAL030W, strain snc1, stronger effect = lower value): 0.998 (inactive)
- normalized growth (locus YBL061C, strain skt5, stronger effect = lower value): 1.02 (inactive)
- normalized growth (locus YBR009C, strain hhf1, stronger effect = lower value): 0.998 (inactive)
- normalized growth (locus YBR021W, strain FUR4, stronger effect = lower value): 0.96 (inactive)
- normalized growth (locus YBR023C, strain chs3, stronger effect = lower value): 1.02 (inactive)
- normalized growth (locus YBR171W, strain sec66, stronger effect = lower value): 1.01 (inactive)
- normalized growth (locus YBR229C, strain ROT2, stronger effect = lower value): 1.01 (inactive)
- normalized growth (locus YBR231C, strain swc5, stronger effect = lower value): 0.922 (inactive)
- normalized growth (locus YBR279W, strain paf1, stronger effect = lower value): 0.99 (inactive)
- normalized growth (locus YCL011C, strain gbp2, stronger effect = lower value): 1.01 (inactive)
- normalized growth (locus YCL016C, strain dcc1, stronger effect = lower value): 0.998 (inactive)
- normalized growth (locus YCL029C, strain bik1, stronger effect = lower value): 1.01 (inactive)
- normalized growth (locus YCL069W, strain vba3, stronger effect = lower value): 1.02 (inactive)
- normalized growth (locus YCR088W, strain abp1, stronger effect = lower value): 1.03 (inactive)
- normalized growth (locus YDL005C, strain med2, stronger effect = lower value): 1.02 (inactive)
- normalized growth (locus YDL035C, strain GPR1, stronger effect = lower value): 1 (inactive)
- normalized growth (locus YDL040C, strain nat1, stronger effect = lower value): 1.01 (inactive)
- normalized growth (locus YDL074C, strain BRE1, stronger effect = lower value): 0.995 (inactive)
- normalized growth (locus YDL101C, strain DUN1, stronger effect = lower value): 0.996 (inactive)
- normalized growth (locus YDL134C, strain PPH21, stronger effect = lower value): 0.995 (inactive)
- normalized growth (locus YDL185W, strain tfp1, stronger effect = lower value): 0.928 (inactive)
- normalized growth (locus YDL192W, strain arf1, stronger effect = lower value): 1 (inactive)
- normalized growth (locus YDR001C, strain nth1, stronger effect = lower value): 1.03 (inactive)
- normalized growth (locus YDR069C, strain doa4, stronger effect = lower value): 0.971 (inactive)
- normalized growth (locus YDR101C, strain arx1, stronger effect = lower value): 0.999 (inactive)
- normalized growth (locus YDR137W, strain rgp1, stronger effect = lower value): 1.34 [resistant] (active)
- normalized growth (locus YDR150W, strain NUM1, stronger effect = lower value): 1.01 (inactive)
- normalized growth (locus YDR159W, strain sac3, stronger effect = lower value): 0.998 (inactive)
- normalized growth (locus YDR162C, strain NBP2, stronger effect = lower value): 0.961 (inactive)
- normalized growth (locus YDR195W, strain ref2): 1.09 (inactive)
- normalized growth (locus YDR297W, strain sur2, stronger effect = lower value): 0.977 (inactive)
- normalized growth (locus YDR318W, strain mcm21, stronger effect = lower value): 1.01 (inactive)
- normalized growth (locus YDR334W, strain swr1, stronger effect = lower value): 0.982 (inactive)
- normalized growth (locus YDR335W, strain msn5, stronger effect = lower value): 1.02 (inactive)
- normalized growth (locus YDR388W, stronger effect = lower value): 1.01 (inactive)
- normalized growth (locus YDR392W, strain spt3, stronger effect = lower value): 1.02 (inactive)
- normalized growth (locus YDR502C, strain sam2, stronger effect = lower value): 1 (inactive)
- normalized growth (locus YEL003W, strain gim4, stronger effect = lower value): 1.02 (inactive)
- normalized growth (locus YEL037C, strain rad23, stronger effect = lower value): 1.01 (inactive)
- normalized growth (locus YEL061C, strain CIN8 (second series), stronger effect = lower value): 1.02 (inactive)
- normalized growth (locus YEL061C, strain CIN8, stronger effect = lower value): 0.998 (inactive)
- normalized growth (locus YER015W, strain faa2, stronger effect = lower value): 0.99 (inactive)
- normalized growth (locus YER016W, strain bim1, stronger effect = lower value): 1.01 (inactive)
- normalized growth (locus YER110C, stronger effect = lower value): 0.999 (inactive)
- normalized growth (locus YER111C, strain swi4, stronger effect = lower value): 1.02 (inactive)
- normalized growth (locus YER155C, strain BEM2 (second series), stronger effect = lower value): 1.02 (inactive)
- normalized growth (locus YER155C, strain BEM2, stronger effect = lower value): 0.99 (inactive)
- normalized growth (locus YER167W, strain BCK2, stronger effect = lower value): 1 (inactive)
- normalized growth (locus YFR010W, strain ubp6, stronger effect = lower value): 0.995 (inactive)
- normalized growth (locus YGL078C, strain dbp3, stronger effect = lower value): 0.997 (inactive)
- normalized growth (locus YGL086W, strain mad1, stronger effect = lower value): 1.01 (inactive)
- normalized growth (locus YGL167C, strain pmr1, stronger effect = lower value): 1.01 (inactive)
- normalized growth (locus YGL173C, strain kem1, stronger effect = lower value): 1 (inactive)
- normalized growth (locus YGL227W, strain vid30, stronger effect = lower value): 1.02 (inactive)
- normalized growth (locus YGL240W, strain doc1, stronger effect = lower value): 1.03 (inactive)
- normalized growth (locus YGL248W, strain PDE1, stronger effect = lower value): 0.993 (inactive)
- normalized growth (locus YGL253W, strain hxk2, stronger effect = lower value): 1.01 (inactive)
- normalized growth (locus YGR078C, strain PAC10, stronger effect = lower value): 1.01 (inactive)
- normalized growth (locus YGR135W, strain pre9, stronger effect = lower value): 0.987 (inactive)
- normalized growth (locus YGR229C, strain SMI1, stronger effect = lower value): 1.01 (inactive)
- normalized growth (locus YGR252W, strain gcn5, stronger effect = lower value): 1.04 (inactive)
- normalized growth (locus YHR013C, strain ard1, stronger effect = lower value): 0.972 (inactive)
- normalized growth (locus YHR027C, strain rpn1, stronger effect = lower value): 1.01 (inactive)
- normalized growth (locus YHR030C, strain SLT2, stronger effect = lower value): 1 (inactive) and 0.0994 (active)
- normalized growth (locus YHR079C, strain IRE1 (second series), stronger effect = lower value): 1 (inactive)
- normalized growth (locus YHR079C, strain IRE1, stronger effect = lower value): 0.127 (active)
- normalized growth (locus YHR094C, strain hxt1, stronger effect = lower value): 1.01 (inactive)
- normalized growth (locus YHR129C, strain ARP1, stronger effect = lower value): 0.99 (inactive)
- normalized growth (locus YHR142W, strain chs7, stronger effect = lower value): 1.02 (inactive)
- normalized growth (locus YHR200W, strain rpn10, stronger effect = lower value): 1 (inactive)
- normalized growth (locus YIL066C, strain RNR3, stronger effect = lower value): 1.02 (inactive)
- normalized growth (locus YIL073C, strain SPO22, stronger effect = lower value): 1 (inactive)
- normalized growth (locus YIL125W, strain kgd1, stronger effect = lower value): 1.02 (inactive)
- normalized growth (locus YIR030C, strain dcg1, stronger effect = lower value): 1.01 (inactive)
- normalized growth (locus YJL092W, strain hpr5, stronger effect = lower value): 1.03 (inactive)
- normalized growth (locus YJL095W, strain BCK1 (second series), stronger effect = lower value): 0.986 (inactive)
- normalized growth (locus YJL095W, strain BCK1, stronger effect = lower value): 0.996 (inactive) and 0.12 (active)
- normalized growth (locus YJL115W, strain asf1, stronger effect = lower value): 1 (inactive)
- normalized growth (locus YJL129C, strain trk1, stronger effect = lower value): 1.08 (inactive)
- normalized growth (locus YJL134W, strain LCB3, stronger effect = lower value): 1 (inactive)
- normalized growth (locus YJL154C, strain vps35, stronger effect = lower value): 1.01 (inactive)
- normalized growth (locus YJL164C, strain tpk1, stronger effect = lower value): 1 (inactive)
- normalized growth (locus YJL166W, strain qcr8, stronger effect = lower value): 0.994 (inactive)
- normalized growth (locus YJL168C, strain set2, stronger effect = lower value): 1.01 (inactive)
- normalized growth (locus YJL187C, strain SWE1 (second series), stronger effect = lower value): 1 (inactive)
- normalized growth (locus YJL187C, strain SWE1, stronger effect = lower value): 0.998 (inactive)
- normalized growth (locus YJR043C, strain POL32, stronger effect = lower value): 0.997 (inactive)
- normalized growth (locus YJR066W, strain TOR1, stronger effect = lower value): 0.00783 (active)
